{"source": "PubChem BioAssay AID485298", "about": "(National Center for Advancing Translational Sciences (NCATS), 2010)", "note": "The campaign covered roughly 320,000 compounds. About 740 (0.23%) were called active. About 2% were inconclusive and are not listed. The call rests on the fitted dose curve; in most records, active means well fitted activation curve with a large enough effect; inconclusive means small, poorly fitted or top-dose-only effect; inactive means no such curve, though single readings can be large or run the other way. Only a selection was taken, and actives are over-represented in it overall. Potency means the concentration at half of the fitted maximal effect.", "data": [{"assay": "qHTS Assay for Small Molecule Inhibitors of Mitochondrial Division or Activators of Mitochondrial Fusion; further: nearly all actives have a fitted effect of over 45% in size;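 on growth rescue (activation): temperature-sensitive fusion mutants such as fzo1-1 at 37 °C on non-fermentable ethanol glycerol medium; % of control where 0% means no effect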", "details": "S. cerevisiae fusion-defective mutant growth rescue, CellTiterGlo 48 h; series mostly up to 46.1 µM; growth rescue (activation): at the top concentration", "in_short": "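Luminescent cell viability in 1536-well qHTS format served as the measure of rescued growth in ts fusion-mutant S. cerevisiae cultured on non-fermentable YPEG for 48 hours at 37C.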", "values": [{"smiles": "O=C1CSC(=O)N1CCOCCN1C(=O)CSC1=O", "growth rescue (activation)": "-3.76% (inactive)"}, {"smiles": "COc1ccc(Nc2ncnc3ccc(Br)cc23)c(OC)c1", "growth rescue (activation)": "2.1% (inactive)"}, {"smiles": "COc1cccc(-n2c(=O)c3c(C)c(C(=O)N(C)C)sc3n(CC(=O)NCCc3ccc(OC)c(OC)c3)c2=O)c1", "growth rescue (activation)": "-2.48% (inactive)"}, {"smiles": "Cc1nc2sc(C(=O)c3ccccc3)c(N)c2c2c1CCCC2", "Potency": "14.1 µM (active)"}, {"smiles": "Cc1ccc(O)c(CNc2nc3ccccc3[nH]2)c1", "growth rescue (activation)": "-0.0891% (inactive)"}, {"smiles": "O=C(CO/N=C/c1ccc(OC(F)F)cc1)NCc1ccc(F)cc1", "Potency": "6.31 µM (active)"}, {"smiles": "Cc1ccc(S(=O)(=O)/N=C(/NC(=S)Nc2c(C)n(C)n(-c3ccccc3)c2=O)c2ccccc2)cc1", "growth rescue (activation)": "0.193% (inactive)"}, {"smiles": "CCOC(=O)/C=C/C(=O)OCC(=O)NC(c1ccccc1)c1ccccc1", "growth rescue (activation)": "-0.211% (inactive)"}, {"smiles": "Cc1ccc(N2CCN(/N=C/c3cccs3)CC2)cc1", "growth rescue (activation)": "-2.37% (inactive)"}, {"smiles": "CS(=O)(=O)N1CCN=C1SCc1ccc(F)cc1", "growth rescue (activation)": "4.07% (inactive)"}, {"smiles": "CN(C)C(=O)c1ccc(NC(=O)c2ccccc2-c2ccccc2)cc1", "growth rescue (activation)": "-1.29% (inactive)"}, {"smiles": "O=C(CN1C(=O)/C(=C\\c2ccccc2F)SC1=S)Nc1nc2ccccc2s1", "Potency": "12.6 µM (active)"}, {"smiles": "Cc1ccc(C(=O)NC(=S)Nc2ccc3[nH]c(=O)[nH]c3c2)cc1C", "growth rescue (activation)": "-3.82% (inactive)"}, {"smiles": "COc1ccc(/C=C/c2c(-c3cccc(C)c3)oc3ccc(-c4ccc5c(c4)OCO5)cc23)cc1", "growth rescue (activation)": "-0.013% (inactive)"}, {"smiles": "COC(=O)CN1C(=O)[C@H]2[C@@H](C3CC3)N3C(=O)CN(Cc4ccc(-c5ccccc5)cc4)C(=O)[C@@]3(Cc3ccccc3)[C@H]2C1=O", "growth rescue (activation)": "4.79% (inactive)"}, {"smiles": "O=C(CN1CCSCC1)N/N=C/c1ccc(F)cc1", "growth rescue (activation)": "-0.82% (inactive)"}, {"smiles": "CCOC(=O)c1c(CNCc2ccccc2F)c2sc(C)cc2n1C", "growth rescue (activation)": "-0.808% (inactive)"}, {"smiles": "C=CCn1c(CCNC(=O)c2ccccc2F)nnc1SCC(=O)Nc1ccc(OC)cc1", "growth rescue (activation)": "-3.75% (inactive)"}, {"smiles": "CCc1c(C)[nH]c(=S)c(C#N)c1C", "growth rescue (activation)": "0.532% (inactive)"}, {"smiles": "C[C@H](NC(=O)C1CC(=O)N(c2ccc3c(c2)OCCO3)C1)C(=O)N1CCC(C(=O)O)CC1", "note": "(stereo partly specified)", "growth rescue (activation)": "0.693% (inactive)"}, {"smiles": "O=C(Nc1ccccc1-c1ccccc1)c1ccccc1[N+](=O)[O-]", "growth rescue (activation)": "2.36% (inactive)"}, {"smiles": "Nc1ccc(Nc2cc(O)c3ncccc3c2)cc1", "growth rescue (activation)": "-3.21% (inactive)"}, {"smiles": "O=C(CN1C(=O)S/C(=C\\c2ccccc2F)C1=O)NCCCn1ccnc1", "growth rescue (activation)": "0.524% (inactive)"}, {"smiles": "CC(C)(C)CC(=O)Nc1nnc(SCC(=O)NCc2cccs2)s1", "growth rescue (activation)": "-2.23% (inactive)"}, {"smiles": "Cc1ccc(C(=O)OC(C)CN2CCOCC2)cc1", "note": "(stereo unspecified)", "Potency": "22.4 µM (active)"}, {"smiles": "Cc1ccc(O)c(CNc2nc3ccccc3n2C)c1", "growth rescue (activation)": "-1.24% (inactive)"}, {"smiles": "Cc1c(C(=O)N2CCCc3ccccc32)oc2ccccc12", "growth rescue (activation)": "13.2% (inactive)"}, {"smiles": "Cc1cccc(NC(c2cccc(F)c2)c2ccc3ccc(C)nc3c2O)n1", "note": "(stereo unspecified)", "growth rescue (activation)": "2.76% (inactive)"}, {"smiles": "O=C(Cc1ccccc1)Nc1c(C(=O)N2CCCCCC2)cnn1-c1ccccc1", "growth rescue (activation)": "-1.61% (inactive)"}, {"smiles": "CCN(CC)c1ccc(NC(=O)CN2CCN(CC(=O)Nc3ccc(Cl)cc3)CC2)cc1", "growth rescue (activation)": "1.98% (inactive)"}, {"smiles": "CN(C)c1cc2c(Nc3ccc4c(cnn4Cc4ccccc4)c3)ncnc2cn1", "Potency": "18.4 µM (active)"}]}]}
